Assay in all cases: DAPPL (digital affinity profiling via proximity ligation, sequencing); 10 mM Tris-HCl pH 7.5, 50 mM NaCl, 1 mM DTT, 4% glycerol, room temperature, 30 min; GST-TFs on glutathione beads, 16-mer random dsDNA library, 0.1% formaldehyde crosslink after washing; high values mean tight binding
One assay concerns the target T1, FEV (Homo sapiens, UniProt Q99581 1-238).
T1 sequence: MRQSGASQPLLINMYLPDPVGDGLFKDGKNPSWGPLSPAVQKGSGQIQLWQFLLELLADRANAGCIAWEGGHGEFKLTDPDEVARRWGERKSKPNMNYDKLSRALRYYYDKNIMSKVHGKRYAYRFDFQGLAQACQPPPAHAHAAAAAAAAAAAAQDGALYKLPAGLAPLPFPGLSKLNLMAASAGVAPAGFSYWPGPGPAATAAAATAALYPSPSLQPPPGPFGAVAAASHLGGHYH
The conditions noted are these: protein: recombinant; tags: N-terminal GST; dsDNA, one strand shown. The method, boiled down:
(§1)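 Each value of binding signal is a hexamer's read frequency for a factor divided by the same hexamer's frequency in the tag-only sample. Barcoded, bead-captured GST fusions of human transcription factors made in yeast were pooled with that sample and incubated with 200 nmole of a random double-stranded 16-mer DNA library in Tris/NaCl/DTT/glycerol buffer at room temperature for 30 min. Washing, 0.1% formaldehyde crosslinking, proximity ligation, PCR and Illumina NextSeq500 sequencing followed.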

The next assay concerns the target ETV5 (Homo sapiens, UniProt P41161 1-510). The conditions noted are these: protein: recombinant; tags: N-terminal GST; dsDNA, one strand shown. The gist of the method:
as §1

The target in a further assay is HSF1 (Homo sapiens, UniProt Q00613 1-529). The note with it: protein: recombinant; tags: N-terminal GST; chain copies: 3; dsDNA, one strand shown. The method, boiled down:
as §1

For another assay, the target named is T2, SPIC (Homo sapiens, UniProt Q8N5J4 1-248).
T2 sequence: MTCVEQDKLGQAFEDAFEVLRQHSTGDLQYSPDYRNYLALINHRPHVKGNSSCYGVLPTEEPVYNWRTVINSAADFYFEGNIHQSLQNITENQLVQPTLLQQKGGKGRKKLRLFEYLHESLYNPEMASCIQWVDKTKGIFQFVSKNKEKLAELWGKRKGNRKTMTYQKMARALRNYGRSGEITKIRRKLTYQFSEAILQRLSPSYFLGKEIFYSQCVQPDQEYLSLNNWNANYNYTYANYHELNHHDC
The conditions noted are these: protein: recombinant; tags: N-terminal GST; dsDNA, one strand shown. The gist of the method: as §1

The target in a further assay is ELF4 (Homo sapiens, UniProt Q99607 1-663). The conditions noted are these: protein: recombinant; tags: N-terminal GST; dsDNA, one strand shown. The method, boiled down: as §1
Sequence of ELF4 (Q99607 whole entry): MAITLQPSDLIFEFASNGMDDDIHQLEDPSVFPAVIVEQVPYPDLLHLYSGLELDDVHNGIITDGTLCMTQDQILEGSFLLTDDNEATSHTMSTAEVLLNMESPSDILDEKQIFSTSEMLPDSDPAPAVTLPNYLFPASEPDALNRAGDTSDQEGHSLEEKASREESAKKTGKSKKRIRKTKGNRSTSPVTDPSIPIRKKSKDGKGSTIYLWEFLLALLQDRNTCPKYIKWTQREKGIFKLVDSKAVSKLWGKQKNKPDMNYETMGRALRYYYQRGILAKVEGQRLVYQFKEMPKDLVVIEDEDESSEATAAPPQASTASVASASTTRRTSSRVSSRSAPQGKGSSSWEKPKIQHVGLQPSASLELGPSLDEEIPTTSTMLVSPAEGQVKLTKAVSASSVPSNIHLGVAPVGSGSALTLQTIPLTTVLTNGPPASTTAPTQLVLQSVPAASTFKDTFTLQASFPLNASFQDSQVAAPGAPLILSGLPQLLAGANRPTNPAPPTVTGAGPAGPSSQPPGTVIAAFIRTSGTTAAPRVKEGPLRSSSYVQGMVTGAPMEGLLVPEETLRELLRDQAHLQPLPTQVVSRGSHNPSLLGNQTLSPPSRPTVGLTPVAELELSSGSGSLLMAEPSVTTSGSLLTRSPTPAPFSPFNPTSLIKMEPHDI
Another assay deals with T3, ELK4 (Homo sapiens, UniProt P28324-2 1-405).
T3 sequence: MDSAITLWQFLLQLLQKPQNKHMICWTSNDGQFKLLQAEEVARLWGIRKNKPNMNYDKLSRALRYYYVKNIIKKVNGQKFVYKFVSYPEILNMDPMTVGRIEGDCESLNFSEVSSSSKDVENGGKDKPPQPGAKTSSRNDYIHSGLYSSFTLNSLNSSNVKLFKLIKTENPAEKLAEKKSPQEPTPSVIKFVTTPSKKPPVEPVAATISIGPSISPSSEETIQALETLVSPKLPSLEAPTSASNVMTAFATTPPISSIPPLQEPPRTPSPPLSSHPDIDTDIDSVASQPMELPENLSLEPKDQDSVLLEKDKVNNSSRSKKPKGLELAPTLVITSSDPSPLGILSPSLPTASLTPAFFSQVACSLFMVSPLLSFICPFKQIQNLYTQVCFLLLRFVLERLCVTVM
The note with it: protein: recombinant; tags: N-terminal GST; dsDNA, one strand shown. The method, boiled down:
as §1

For the next assay, the target named is T4, ETV2 (Homo sapiens, UniProt O00321 1-342).
T4 sequence: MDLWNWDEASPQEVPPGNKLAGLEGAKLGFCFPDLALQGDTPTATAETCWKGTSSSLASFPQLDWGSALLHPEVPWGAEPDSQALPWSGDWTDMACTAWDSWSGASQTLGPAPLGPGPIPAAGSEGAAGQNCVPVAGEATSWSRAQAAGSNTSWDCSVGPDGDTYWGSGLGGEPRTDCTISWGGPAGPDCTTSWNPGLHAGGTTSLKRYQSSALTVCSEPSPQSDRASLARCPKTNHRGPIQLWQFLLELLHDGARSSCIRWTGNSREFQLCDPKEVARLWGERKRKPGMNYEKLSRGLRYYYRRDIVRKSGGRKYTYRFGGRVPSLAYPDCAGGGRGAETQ
The conditions noted are these: protein: recombinant; tags: N-terminal GST; dsDNA, one strand shown. The method, boiled down: as §1

A further assay addresses T5, ELF3 (Homo sapiens, UniProt P78545 1-371).
T5 sequence: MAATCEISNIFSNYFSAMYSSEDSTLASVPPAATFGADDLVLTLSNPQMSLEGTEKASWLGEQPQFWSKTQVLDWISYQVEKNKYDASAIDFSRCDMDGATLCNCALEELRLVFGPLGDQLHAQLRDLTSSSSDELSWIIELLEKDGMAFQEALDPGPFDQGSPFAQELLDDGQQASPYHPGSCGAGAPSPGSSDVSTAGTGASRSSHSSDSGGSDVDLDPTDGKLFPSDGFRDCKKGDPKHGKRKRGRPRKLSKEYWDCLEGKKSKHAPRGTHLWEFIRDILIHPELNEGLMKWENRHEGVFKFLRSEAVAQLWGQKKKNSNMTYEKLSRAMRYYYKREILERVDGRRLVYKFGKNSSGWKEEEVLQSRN
The note with it: protein: recombinant; tags: N-terminal GST; dsDNA, one strand shown. The gist of the method: as §1

The target in a further assay is CRX (Homo sapiens, UniProt O43186 1-299). The conditions noted are these: protein: recombinant; tags: N-terminal GST; dsDNA, one strand shown. The gist of the method: as §1
Sequence of CRX (O43186 whole entry): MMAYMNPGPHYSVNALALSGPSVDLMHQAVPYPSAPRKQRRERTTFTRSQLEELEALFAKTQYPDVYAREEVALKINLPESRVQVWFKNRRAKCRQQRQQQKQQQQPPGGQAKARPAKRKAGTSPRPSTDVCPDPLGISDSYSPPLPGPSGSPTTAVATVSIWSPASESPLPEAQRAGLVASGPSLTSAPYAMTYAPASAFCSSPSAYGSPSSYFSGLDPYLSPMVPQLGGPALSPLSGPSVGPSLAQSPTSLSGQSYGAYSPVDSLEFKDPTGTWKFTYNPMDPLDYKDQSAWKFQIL
The next assay deals with ETV1 (Homo sapiens, UniProt P50549 1-477). The conditions noted are these: protein: recombinant; tags: N-terminal GST; dsDNA, one strand shown. The gist of the method:
as §1

The target in another assay is T6, ERF (Homo sapiens, UniProt P50548 1-548).
T6 sequence: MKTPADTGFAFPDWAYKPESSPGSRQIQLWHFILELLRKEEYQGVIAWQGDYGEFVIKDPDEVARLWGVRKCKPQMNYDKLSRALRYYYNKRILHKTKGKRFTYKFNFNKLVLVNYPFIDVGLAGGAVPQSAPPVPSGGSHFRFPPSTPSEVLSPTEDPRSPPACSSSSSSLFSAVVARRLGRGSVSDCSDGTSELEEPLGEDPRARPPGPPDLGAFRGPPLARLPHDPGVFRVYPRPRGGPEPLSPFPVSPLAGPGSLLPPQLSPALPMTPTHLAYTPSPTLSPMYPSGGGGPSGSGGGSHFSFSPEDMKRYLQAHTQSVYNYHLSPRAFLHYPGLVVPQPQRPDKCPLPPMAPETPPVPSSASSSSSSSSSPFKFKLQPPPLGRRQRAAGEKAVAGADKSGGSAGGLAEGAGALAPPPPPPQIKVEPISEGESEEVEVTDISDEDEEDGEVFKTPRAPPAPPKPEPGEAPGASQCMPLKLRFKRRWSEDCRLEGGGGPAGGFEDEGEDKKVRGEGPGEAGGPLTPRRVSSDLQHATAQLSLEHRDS
The note with it: protein: recombinant; tags: N-terminal GST; dsDNA, one strand shown. The gist of the method:
as §1

In a further assay the target is T7, ETV3L (Homo sapiens, UniProt Q6ZN32 1-361).
T7 sequence: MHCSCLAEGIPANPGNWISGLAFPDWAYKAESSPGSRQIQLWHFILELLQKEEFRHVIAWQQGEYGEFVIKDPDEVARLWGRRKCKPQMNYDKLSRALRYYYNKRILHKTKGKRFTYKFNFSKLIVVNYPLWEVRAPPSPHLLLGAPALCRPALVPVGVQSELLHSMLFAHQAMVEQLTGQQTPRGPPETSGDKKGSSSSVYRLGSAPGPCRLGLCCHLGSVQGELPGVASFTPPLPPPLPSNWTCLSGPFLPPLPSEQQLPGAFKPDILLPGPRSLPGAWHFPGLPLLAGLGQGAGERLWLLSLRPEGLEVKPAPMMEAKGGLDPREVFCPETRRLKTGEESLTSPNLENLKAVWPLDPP
The conditions noted are these: protein: recombinant; tags: N-terminal GST; dsDNA, one strand shown. The method, boiled down: as §1

The target in another assay is T8, ETS2 (Homo sapiens, UniProt P15036 1-469).
T8 sequence: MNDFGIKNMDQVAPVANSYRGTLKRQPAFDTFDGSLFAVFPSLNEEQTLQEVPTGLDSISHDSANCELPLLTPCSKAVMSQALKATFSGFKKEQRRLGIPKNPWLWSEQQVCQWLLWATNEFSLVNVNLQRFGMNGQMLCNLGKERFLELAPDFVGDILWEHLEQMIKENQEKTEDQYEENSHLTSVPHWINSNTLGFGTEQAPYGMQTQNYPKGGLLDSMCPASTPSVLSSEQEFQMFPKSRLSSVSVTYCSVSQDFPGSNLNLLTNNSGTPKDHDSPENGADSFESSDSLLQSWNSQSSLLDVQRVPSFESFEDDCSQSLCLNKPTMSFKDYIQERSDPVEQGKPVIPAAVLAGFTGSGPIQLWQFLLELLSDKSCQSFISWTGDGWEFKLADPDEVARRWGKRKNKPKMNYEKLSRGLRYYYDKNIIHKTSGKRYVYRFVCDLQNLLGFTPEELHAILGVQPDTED
The note with it: protein: recombinant; tags: N-terminal GST; dsDNA, one strand shown. The gist of the method:
as §1

A further assay deals with T9, SPDEF (Homo sapiens, UniProt O95238 1-335).
T9 sequence: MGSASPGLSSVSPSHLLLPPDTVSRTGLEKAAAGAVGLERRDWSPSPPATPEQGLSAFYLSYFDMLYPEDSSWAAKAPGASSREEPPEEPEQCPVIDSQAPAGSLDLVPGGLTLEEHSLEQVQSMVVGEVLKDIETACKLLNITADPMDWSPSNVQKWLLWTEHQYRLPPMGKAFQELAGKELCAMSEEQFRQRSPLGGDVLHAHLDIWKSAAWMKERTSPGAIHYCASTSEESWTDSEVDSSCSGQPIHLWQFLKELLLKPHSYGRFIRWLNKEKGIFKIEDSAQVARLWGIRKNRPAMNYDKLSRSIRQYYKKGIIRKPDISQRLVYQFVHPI
The conditions noted are these: protein: recombinant; tags: N-terminal GST; dsDNA, one strand shown. The gist of the method: as §1

For another assay, the target named is T10, ETV7 (Homo sapiens, UniProt Q9Y603 1-341).
T10 sequence: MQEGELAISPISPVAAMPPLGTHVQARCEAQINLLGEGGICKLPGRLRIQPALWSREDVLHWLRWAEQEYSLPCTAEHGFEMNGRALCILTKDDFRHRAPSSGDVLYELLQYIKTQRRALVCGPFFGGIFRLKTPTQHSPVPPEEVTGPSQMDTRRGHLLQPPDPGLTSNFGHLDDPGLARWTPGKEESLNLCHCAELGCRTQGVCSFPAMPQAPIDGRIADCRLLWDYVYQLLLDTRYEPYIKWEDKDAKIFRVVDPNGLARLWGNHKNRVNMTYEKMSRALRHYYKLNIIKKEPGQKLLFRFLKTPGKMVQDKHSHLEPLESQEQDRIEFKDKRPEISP
The conditions noted are these: protein: recombinant; tags: N-terminal GST; dsDNA, one strand shown. The gist of the method: as §1

The next assay deals with T11, ELF5 (Homo sapiens, UniProt Q9UKW6-2 1-255).
T11 sequence: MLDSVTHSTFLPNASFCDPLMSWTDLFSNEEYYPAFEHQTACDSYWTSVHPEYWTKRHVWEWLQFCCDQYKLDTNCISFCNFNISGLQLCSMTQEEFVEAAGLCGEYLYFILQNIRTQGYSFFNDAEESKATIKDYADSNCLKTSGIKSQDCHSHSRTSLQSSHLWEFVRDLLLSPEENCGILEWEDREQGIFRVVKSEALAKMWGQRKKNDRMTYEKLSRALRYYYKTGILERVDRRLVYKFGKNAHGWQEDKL
The conditions noted are these: protein: recombinant; tags: N-terminal GST; dsDNA, one strand shown. The gist of the method: as §1

Another assay concerns the target T12, ETV3 (Homo sapiens, UniProt P41162-2 1-143).
T12 sequence: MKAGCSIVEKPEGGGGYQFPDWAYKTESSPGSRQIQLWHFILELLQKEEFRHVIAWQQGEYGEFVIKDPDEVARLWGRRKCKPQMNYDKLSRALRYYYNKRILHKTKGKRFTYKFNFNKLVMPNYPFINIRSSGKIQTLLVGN
The conditions noted are these: protein: recombinant; tags: N-terminal GST; dsDNA, one strand shown. The method, boiled down: as §1

Another assay has as its target ETV6 (Homo sapiens, UniProt P41212 1-452). The note with it: protein: recombinant; tags: N-terminal GST; dsDNA, one strand shown. The method, boiled down:
as §1

Sequence of ETV5 (P41161 whole entry): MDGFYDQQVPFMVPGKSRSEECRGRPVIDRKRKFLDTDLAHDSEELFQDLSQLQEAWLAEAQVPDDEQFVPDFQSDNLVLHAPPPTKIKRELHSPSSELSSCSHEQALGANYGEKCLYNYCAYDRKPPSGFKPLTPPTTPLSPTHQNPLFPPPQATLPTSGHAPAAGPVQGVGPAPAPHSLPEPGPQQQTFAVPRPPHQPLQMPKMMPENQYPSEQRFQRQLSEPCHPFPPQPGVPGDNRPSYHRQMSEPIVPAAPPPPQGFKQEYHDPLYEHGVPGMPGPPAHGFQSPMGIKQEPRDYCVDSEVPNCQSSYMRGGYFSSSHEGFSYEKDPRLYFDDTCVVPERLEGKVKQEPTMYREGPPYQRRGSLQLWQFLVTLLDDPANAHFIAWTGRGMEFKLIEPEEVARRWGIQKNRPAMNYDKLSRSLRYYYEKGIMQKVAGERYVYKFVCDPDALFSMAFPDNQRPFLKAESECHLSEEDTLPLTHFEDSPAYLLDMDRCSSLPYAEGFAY
Sequence of HSF1 (Q00613 whole entry): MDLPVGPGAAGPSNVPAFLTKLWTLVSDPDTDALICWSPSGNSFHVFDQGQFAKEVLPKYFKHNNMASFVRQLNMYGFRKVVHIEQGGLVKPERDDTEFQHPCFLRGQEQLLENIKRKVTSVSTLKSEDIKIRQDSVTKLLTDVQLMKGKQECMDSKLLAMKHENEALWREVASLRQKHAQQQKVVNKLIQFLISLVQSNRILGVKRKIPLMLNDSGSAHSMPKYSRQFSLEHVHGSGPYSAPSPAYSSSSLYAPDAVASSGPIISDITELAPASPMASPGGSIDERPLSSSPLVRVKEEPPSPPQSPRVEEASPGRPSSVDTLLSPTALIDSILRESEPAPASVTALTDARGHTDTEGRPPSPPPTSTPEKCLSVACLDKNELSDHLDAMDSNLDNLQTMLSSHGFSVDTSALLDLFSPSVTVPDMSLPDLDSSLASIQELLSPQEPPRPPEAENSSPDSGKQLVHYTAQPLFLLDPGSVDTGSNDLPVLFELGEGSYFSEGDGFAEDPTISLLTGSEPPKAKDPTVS
Sequence of ETV1 (P50549 whole entry): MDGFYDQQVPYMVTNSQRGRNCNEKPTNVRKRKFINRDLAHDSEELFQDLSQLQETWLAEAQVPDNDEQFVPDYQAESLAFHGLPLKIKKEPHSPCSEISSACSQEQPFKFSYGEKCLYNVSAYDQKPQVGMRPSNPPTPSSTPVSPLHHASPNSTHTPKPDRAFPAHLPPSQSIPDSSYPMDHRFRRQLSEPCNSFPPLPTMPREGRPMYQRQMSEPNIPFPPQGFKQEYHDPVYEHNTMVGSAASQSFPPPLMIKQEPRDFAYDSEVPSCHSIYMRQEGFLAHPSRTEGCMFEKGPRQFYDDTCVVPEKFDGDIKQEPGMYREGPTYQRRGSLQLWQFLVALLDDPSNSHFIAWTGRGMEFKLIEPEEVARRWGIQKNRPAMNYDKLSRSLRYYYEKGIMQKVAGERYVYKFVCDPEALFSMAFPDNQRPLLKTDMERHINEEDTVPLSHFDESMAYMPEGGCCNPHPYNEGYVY
Sequence of ETV6 (P41212 whole entry): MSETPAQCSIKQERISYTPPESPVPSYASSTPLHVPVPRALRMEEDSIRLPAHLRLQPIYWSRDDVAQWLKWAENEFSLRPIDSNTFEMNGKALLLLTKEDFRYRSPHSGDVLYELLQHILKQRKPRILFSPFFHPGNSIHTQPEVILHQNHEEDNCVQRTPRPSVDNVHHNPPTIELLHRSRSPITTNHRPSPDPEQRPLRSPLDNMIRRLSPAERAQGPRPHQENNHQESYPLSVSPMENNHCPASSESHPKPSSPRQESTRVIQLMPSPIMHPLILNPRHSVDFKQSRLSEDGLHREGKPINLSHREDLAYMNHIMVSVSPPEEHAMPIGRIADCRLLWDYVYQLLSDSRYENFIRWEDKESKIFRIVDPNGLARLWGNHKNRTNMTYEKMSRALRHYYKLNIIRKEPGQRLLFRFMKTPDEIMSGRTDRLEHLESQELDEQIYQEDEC

As for TGGCCT, the binding signal with FEV is 1.54 fold enrichment (6-mer frequency, TF over GST control); with ETV5 it was 1.4 fold enrichment (6-mer frequency, TF over GST control); with HSF1, 1.32 fold enrichment (6-mer frequency, TF over GST control); with SPIC, 1.26 fold enrichment (6-mer frequency, TF over GST control); with ELF4, 1.51 fold enrichment (6-mer frequency, TF over GST control); in the assay with ELK4, 1.53 fold enrichment (6-mer frequency, TF over GST control). The binding signal in the assay with ETV2 is 1.46 fold enrichment (6-mer frequency, TF over GST control); in the assay with ELF3 it was 1.47 fold enrichment (6-mer frequency, TF over GST control); with CRX, 1.31 fold enrichment (6-mer frequency, TF over GST control); with ETV1 it was 1.27 fold enrichment (6-mer frequency, TF over GST control); with ERF, 1.38 fold enrichment (6-mer frequency, TF over GST control); with ETV3L it was 1.37 fold enrichment (6-mer frequency, TF over GST control). For the same sequence, the binding signal with ETS2 was 1.32 fold enrichment (6-mer frequency, TF over GST control); with SPDEF, 1.42 fold enrichment (6-mer frequency, TF over GST control); with ETV7, 1.42 fold enrichment (6-mer frequency, TF over GST control); with ELF5, 1.33 fold enrichment (6-mer frequency, TF over GST control); with ETV3, 1.35 fold enrichment (6-mer frequency, TF over GST control); with ETV6 it was 1.5 fold enrichment (6-mer frequency, TF over GST control).

The values are drawn from article PMC7862700, “An all-to-all approach to the identification of sequence-specific readers for epigenetic DNA modifications on cytosine”.
